Hits are enriched below; roughly 11% of the tested compounds scored in any of these assays.
FLuc inh-1: Firefly luciferase inhibition profiling of diverse chemical library using quantitative high-throughput screening; purified P. pyralis luciferase, luminescence, biochemical; Potency, µM (highest dose often 115 µM), actives largely listed as inhibitors; 2.5% of 76,000 active; AID 1347043, 2019; also: nearly all actives have a fitted effect of over 65% in size
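Cell-free enzyme assay, 10nM P. pyralis luciferase, luciferin and ATP each at 10uM. Inhibition profiled over a 6-point titration, read as luminescence.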
NPR1 antag: Natriuretic polypeptide receptor (hNpr1) antagonism - Primary qHTS | HEK293 hNpr1 GloSensor cGMP, ANP-stimulated luminescence | Atrial natriuretic peptide receptor 1 (Homo sapiens), P16066 | 1.6% of 76,000 active | AID 1347048, 2019 | Potency, µM (top dose mostly 46.3 µM), most hits filed as inhibitors; calls by dose curve; also: nearly all actives have a fitted effect of over 60% in size
Target sequence (P16066 whole entry, looked up): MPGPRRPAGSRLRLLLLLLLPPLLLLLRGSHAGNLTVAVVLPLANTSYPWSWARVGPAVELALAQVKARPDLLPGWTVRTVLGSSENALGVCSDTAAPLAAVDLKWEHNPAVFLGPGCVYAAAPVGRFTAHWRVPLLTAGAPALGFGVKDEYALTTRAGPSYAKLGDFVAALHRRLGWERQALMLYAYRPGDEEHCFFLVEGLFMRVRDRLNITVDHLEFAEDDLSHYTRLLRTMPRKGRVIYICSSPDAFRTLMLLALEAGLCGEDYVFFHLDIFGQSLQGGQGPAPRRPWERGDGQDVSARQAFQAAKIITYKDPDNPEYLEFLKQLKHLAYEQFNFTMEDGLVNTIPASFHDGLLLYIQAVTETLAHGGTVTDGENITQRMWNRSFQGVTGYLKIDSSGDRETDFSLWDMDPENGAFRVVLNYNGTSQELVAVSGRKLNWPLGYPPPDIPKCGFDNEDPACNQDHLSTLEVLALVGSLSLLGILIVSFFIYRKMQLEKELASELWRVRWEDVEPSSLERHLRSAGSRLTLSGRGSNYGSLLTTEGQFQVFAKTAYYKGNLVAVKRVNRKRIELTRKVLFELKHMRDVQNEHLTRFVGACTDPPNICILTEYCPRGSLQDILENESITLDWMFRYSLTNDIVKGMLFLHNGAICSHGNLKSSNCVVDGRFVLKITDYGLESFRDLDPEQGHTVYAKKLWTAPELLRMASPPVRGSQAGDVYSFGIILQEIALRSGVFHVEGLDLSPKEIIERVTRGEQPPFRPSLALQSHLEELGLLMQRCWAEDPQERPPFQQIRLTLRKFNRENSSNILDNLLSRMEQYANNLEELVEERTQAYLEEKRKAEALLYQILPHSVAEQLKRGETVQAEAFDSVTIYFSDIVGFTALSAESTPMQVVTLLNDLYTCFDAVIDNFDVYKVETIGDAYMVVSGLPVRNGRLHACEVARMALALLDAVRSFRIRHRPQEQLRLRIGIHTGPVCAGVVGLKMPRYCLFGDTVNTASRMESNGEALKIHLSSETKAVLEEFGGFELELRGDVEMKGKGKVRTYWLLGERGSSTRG
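HEK293 cells stably expressing human Npr1 and cGMP GloSensor pGS-40F, loaded 2 h with 2% GloSensor reagent, given compound 30 min at room temperature. Luminescence read before and 20 min after 0.1 nM hNppA.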
HEK293 tox: Cytotoxic Profiling in HEK 293 Cell Line of Diverse Libraries Using Quantitative High-Throughput Screening | HEK 293 viability, ATP luminescence (CellTiter-Glo), 48-72 h | Potency, µM (highest dose often 115 µM), hits mostly inhibitors | 6.6% of 94,000 active; also: nearly all actives have a fitted effect of over 60% in size
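HEK 293 cells seeded at 250 cells/well were exposed to compound for 48 or 72 hr at 37 degree Celsius. Viability taken as ATP content by CellTiter-Glo luminescence.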
NIH3T3 tox: Cytotoxic Profiling in NIH 3T3 Cell Line of Diverse Libraries Using Quantitative High-Throughput Screening; NIH 3T3 viability, CellTiter-Glo ATP luminescence, 48-72 h; Potency, µM (doses to about 96.7 µM), hits mostly inhibitors; 4.3% of 94,000 active; AID 1345082, 2018; also: nearly all actives have a fitted effect of over 55% in size
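Cytotoxicity was measured by CellTiter-Glo ATP luminescence after 48 or 72 h compound exposure at 37 °C. Mouse NIH 3T3 fibroblasts were seeded at 400 cells/well and dosed by 23 nL pin transfer.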
FLuc SDR no ATP: Firefly luciferase (FLuc-C-HiBiT) SDR gain of signal screen - without ATP | shares compounds with FLuc inh-1 | Purified FLuc-C-HiBiT, Nano-Glo HiBiT luminescence, no ATP | 7.8% of 1,300 active | Potency, µM (doses to about 32.7 µM), most hits filed as activators; also: nearly all actives have a fitted effect of over 55% in size
FLuc SDR ATP: Firefly luciferase (FLuc-C-HiBiT) SDR gain of signal screen - plus ATP; shares compounds with FLuc inh-1; purified FLuc-C-HiBiT + ATP, HiBiT complementation luminescence; Potency, µM (top dose mostly 32.7 µM), most hits filed as activators; 8.7% of 1,300 active; AID 1963319, 2024;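 also: signal reports ligand binding via conformational change of the enzyme rather than luciferase catalysis; nearly all actives have a fitted effect of over 55% in size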
FLuc inh-2: Firefly luciferase (FLuc-C-HiBiT) enzymatic inhibition screen - Functional assay; shares compounds with FLuc inh-1; Potency, µM (top dose mostly 32.7 µM), usual class: inhibitors; purified FLuc-C-HiBiT enzyme, luciferin luminescence; 42% of 1,300 active; AID 1963320, 2024; also: nearly all actives have a fitted effect of over 70% in size
Large screens that a line does not name were inactive (follow-up assays come after a bar, where shown). Unless noted, calls follow the shape of the dose curve; as a rule, active = well fitted curve in the direction sought with a large enough effect; inconclusive = small, poorly fitted or top-dose-only effect, or another doubt; inactive = no such curve, though single readings can be large; an effect the other way counts as inactive or inconclusive.

COC[C@H]1NC(=O)CC[C@H]1C(=O)NCc1cc(F)cc(F)c1	none (no result: FLuc inh-1, NPR1 antag)
COCc1ccc2c(c1)c(OC(C)(C)C(=O)NCc1ccncc1)nn2Cc1cccnc1	NIH3T3 tox inconclusive
COc1ccccc1-c1cnc2n[nH]c(-c3ccc(F)cc3C)c2n1	NPR1 antag inconclusive, HEK293 tox inconclusive, NIH3T3 tox inconclusive
COc1ccc(S(=O)(=O)N[C@H]2C[C@@H](c3nc(Cc4ccccc4)no3)N(C)C2)cc1	HEK293 tox inconclusive
COc1ccc(Nc2cc(C(=O)NC3CCC(C)CC3)c3ccccc3n2)cc1OC (stereo not drawn)	none (no result: FLuc inh-1, NPR1 antag, HEK293 tox, NIH3T3 tox) | FLuc SDR no ATP inactive | FLuc SDR ATP inactive | FLuc inh-2 inactive
CCc1nc(-c2ccc(OC3CCN(C(=O)C4CC4)C3)cc2)no1 (stereo not drawn)	FLuc inh-1 7.94µM, NPR1 antag inconclusive, HEK293 tox inconclusive, NIH3T3 tox inconclusive | FLuc SDR no ATP inactive | FLuc SDR ATP inactive | FLuc inh-2 inconclusive
CNC(=O)c1cccc(-c2cnc(Nc3ccc(Cl)cn3)c3c2CCO3)c1	FLuc inh-1 3.16µM, NPR1 antag inconclusive, HEK293 tox inconclusive, NIH3T3 tox inconclusive | FLuc SDR no ATP inactive | FLuc SDR ATP inactive | FLuc inh-2 inconclusive
O=C(Nc1ccc(Cl)cc1)N1CCC(C(=O)N2CCC(N3CCOC3=O)CC2)CC1	none (no result: FLuc inh-1, NPR1 antag)
CC1CCC(NC(=O)c2cc3n(n2)CC(c2ccc(Cl)cc2)OC3)CC1 (stereo not drawn)	HEK293 tox inconclusive, NIH3T3 tox inconclusive
CC(=O)c1ccc(NC(=O)N[C@H]2CCN3C(=O)[C@@H](Cc4ccccc4)NC(=O)[C@H]23)cc1	none
O=C1c2cnc(-c3ccc(F)cc3F)nc2OCCN1CC1CC1	none (no result: FLuc inh-1, NPR1 antag, HEK293 tox, NIH3T3 tox) | FLuc SDR no ATP inactive | FLuc SDR ATP inconclusive | FLuc inh-2 inconclusive
COc1ccc2c(C)c(-c3nc(C4CCOC4)no3)oc2c1 (stereo not drawn)	FLuc inh-1 12.6µM, HEK293 tox inconclusive, NIH3T3 tox inconclusive | FLuc SDR no ATP inactive | FLuc SDR ATP inactive | FLuc inh-2 inactive
CC(=O)N1CCCN(C(=O)[C@@H]2Cc3cn(C)c4cccc(c34)[C@H](CC(C)C)N2)CC1	none
O=C(NC1CC1)C1(F)CCN(S(=O)(=O)c2ccccc2)CC1	HEK293 tox inconclusive (no result: FLuc inh-1, NPR1 antag)
O=C(Cc1ccccn1)N1CCCC(c2nn(-c3cccc(Cl)c3)c(=O)[nH]2)C1 (stereo not drawn)	none
Cc1nnc2ccc(N3CCCN(C(=O)Cc4ccc(F)cc4)CC3)nn12	none (no result: FLuc inh-1, NPR1 antag)
COCCNC(=O)c1ccc(-c2ccc(N3CCCCCC3)nc2)cc1	FLuc inh-1 inconclusive, HEK293 tox inconclusive, NIH3T3 tox inconclusive
COc1ccc(OC)c(CN2CCOc3ccc(C(=O)NCc4ccc(C)cc4)cc3C2)c1	HEK293 tox inconclusive, NIH3T3 tox inconclusive | FLuc SDR no ATP inactive | FLuc SDR ATP inactive | FLuc inh-2 inactive
COc1ccccc1Nc1ccnc(N2CCC(NC(=O)C3CC3)CC2)n1	none (no result: FLuc inh-1, NPR1 antag)
COc1ccc(C(=O)Nc2ccccc2-c2nc3ccccc3s2)c(OC)c1	none (no result: FLuc inh-1, NPR1 antag, HEK293 tox, NIH3T3 tox) | FLuc SDR no ATP inactive | FLuc SDR ATP inactive | FLuc inh-2 inactive
COc1ccc(-c2ccccc2C(=O)N2CCC(NC(=O)c3ccc(Cl)cc3)CC2)nn1	HEK293 tox inconclusive (no result: FLuc inh-1, NPR1 antag)
c1ccc(-c2cnc(Nc3ccc4c(c3)OCCO4)c3c2CCO3)cc1	FLuc inh-1 2.82µM, NPR1 antag inconclusive, HEK293 tox inconclusive, NIH3T3 tox inconclusive | FLuc SDR no ATP inactive | FLuc SDR ATP inactive | FLuc inh-2 16.1µM
COc1cccc(-n2cnc3c(N/N=C/c4ccncc4)ncnc32)c1	none (no result: FLuc inh-1, NPR1 antag, HEK293 tox, NIH3T3 tox) | FLuc SDR no ATP inactive | FLuc SDR ATP inactive | FLuc inh-2 inconclusive
Cc1nc(C2CCCCN2C(=O)Nc2ccccc2F)n[nH]1 (stereo not drawn)	none (no result: FLuc inh-1, NPR1 antag)
c1ccc2cc(-c3nc(C4CCOC4)no3)ncc2c1 (stereo not drawn)	FLuc inh-1 2.51µM, NPR1 antag inconclusive | FLuc SDR no ATP inactive | FLuc SDR ATP inconclusive | FLuc inh-2 inconclusive
Cc1cccc(OCCn2nnc3sc4c(c3c2=O)CCCC4)c1	none (no result: FLuc inh-1, NPR1 antag, HEK293 tox, NIH3T3 tox) | FLuc SDR no ATP inactive | FLuc SDR ATP inactive | FLuc inh-2 inconclusive
Cc1nc(C)c(C(=O)N2CCC(Oc3ccc(-c4noc(-c5ccccc5)n4)cc3)C2)s1 (stereo not drawn)	FLuc inh-1 5.62µM, NPR1 antag 6.31µM, HEK293 tox inconclusive, NIH3T3 tox inconclusive | FLuc SDR no ATP inactive | FLuc SDR ATP inactive | FLuc inh-2 inconclusive
CC(C)Cn1c(=O)c(C(=O)N2CCN(C(=O)Nc3ccc(Cl)cc3)CC2)nc2cccnc21	none (no result: FLuc inh-1, NPR1 antag)
CN(C)c1ccc(-c2nc(C3CCOC3)no2)cc1 (stereo not drawn)	FLuc inh-1 3.98µM, NPR1 antag inconclusive, HEK293 tox inconclusive | FLuc SDR no ATP inactive | FLuc SDR ATP inconclusive | FLuc inh-2 inconclusive
O=C(NCc1cccc(C(F)(F)F)c1)c1ccc2nnc(C3CCOCC3)n2c1	NIH3T3 tox inconclusive (no result: FLuc inh-1, NPR1 antag)
Brc1ccccc1-n1ncc2c1ncn1nc(Cc3ccccc3)nc21	none (no result: FLuc inh-1, NPR1 antag, HEK293 tox, NIH3T3 tox) | FLuc SDR no ATP inactive | FLuc SDR ATP inactive | FLuc inh-2 inactive
O=C(c1ccc(C(F)(F)F)cc1)N1CCCC(c2nn(-c3ccccn3)c(=O)[nH]2)C1 (stereo not drawn)	none (no result: FLuc inh-1, NPR1 antag)
Cc1noc(C)c1[S+](=O)([O-])N1CCN(C(=O)c2nc3cccnc3n(CC(C)C)c2=O)CC1	none (no result: FLuc inh-1, NPR1 antag)
COc1cccc(C(=O)Nc2ccccc2-c2nc3ccccc3s2)c1	none (no result: FLuc inh-1, NPR1 antag, HEK293 tox, NIH3T3 tox) | FLuc SDR no ATP inactive | FLuc SDR ATP inactive | FLuc inh-2 inactive
COc1ccc(C(=O)N2CCC[C@@H]2C(=O)N2CCC(N3CCOC3=O)CC2)cc1	none (no result: FLuc inh-1, NPR1 antag)
COc1cccc(CNC(=O)C2CN(C3CCCC3)C(=O)N2)c1 (stereo not drawn)	none (no result: FLuc inh-1, NPR1 antag)
Cc1cn2nc(C(=O)Nc3ccc(N(C)C)cc3)cc2c(N2CCCC2)n1	FLuc inh-1 5.01µM, HEK293 tox inconclusive, NIH3T3 tox inconclusive | FLuc SDR no ATP inactive | FLuc SDR ATP inactive | FLuc inh-2 inconclusive
COc1cccc(Nc2ncc(-c3cccnc3)c3c2OCC3)c1	FLuc inh-1 14.1µM, HEK293 tox 100µM, NIH3T3 tox inconclusive | FLuc SDR no ATP inactive | FLuc SDR ATP inactive | FLuc inh-2 inconclusive
O=C1N(c2ccccc2)C[C@H]2CN(Cc3ccccc3)CCN12	FLuc inh-1 14.1µM | FLuc SDR no ATP inactive | FLuc SDR ATP inactive | FLuc inh-2 inconclusive
COc1cc(NC(=O)c2ccc(-c3ncn[nH]3)cc2)ccc1NC(=O)C(C)(C)C	FLuc inh-1 11.2µM, HEK293 tox 25.1µM, NIH3T3 tox inconclusive | FLuc SDR no ATP inactive | FLuc SDR ATP inactive | FLuc inh-2 inconclusive
c1ccc(-c2noc(-c3cncnc3N3CCN(C4CCCCC4)CC3)n2)cc1	HEK293 tox inconclusive

Bioassay records deposited in PubChem by National Center for Advancing Translational Sciences (NCATS).
